Compound activity deposited in PubChem by several laboratories.
CYP2C19 inhib = human CYP2C19 inhibition; P33261; CYP2C19 Supersomes, luciferin-H EGE luminescence, 30 min; inhibition, % at 5 µM; 96,000 compounds, 21% hits; AID 778;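 active = CYP2C19 inhibition above a set limit at 5 µM in the primary screen, cut at about 50% in these data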;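 note: plate controls were negative control wells for no effect and 2.5 mM tranylcypromine positive control for full effect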
CYP2C9 inhib = inhibitors of human CYP2C9; CYP2C9 Supersomes, luciferin-H conversion, luminescence; P11712; 96,000 compounds, 20% hits; inhibition, % at 5 µM;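 active = blocking of liver enzyme CYP2C9 beyond about 50% at 5 µM, limit read from the data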
Cav3 T inh = human Cav3.2 channel inhibition, primary screen; 100,000 compounds, 4% hits; O95180; Cav3.2-expressing cells, Fluo-4 calcium fluorescence FDSS; hits give low values; B-score at 10 µM;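 active = single-dose well whose peak fluorescence ratio is a statistical outlier from its plate by either plate-standardised score or position-corrected B-score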
PTK2B oligo ant = antagonists of human Pyk2 oligomerization. Q14289. Q293 cells, Pyk2 FERM NanoBiT luminescence; hits give low values. z-score (the deposit names both 25 µM and 10 µM). 99,000 compounds, 0.83% hits;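 active = Z-score of -3 or lower, scaled per plate to the spread of control and sample wells; inactive = z-score above -3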;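 note: negative z-score means lost luminescence so less FERM oligomerization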
CYP2C9 activ = CYP2C9 (human) activation; P11712; recombinant CYP2C9, luciferin-H conversion, luminescence; hits give high values; factor 1 = untreated enzyme, 0 = blocked; activation factor at 5 µM; 96,000 compounds, 1.4% hits;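 active = activation factor of 2 or more for CYP2C9 at a 5 µM dose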;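 note: 0 = sulfaphenazole-blocked wells and 1 = vehicle-only wells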
CYP2C19 act = cytochrome P450 2C19 (human) activation | recombinant CYP2C19, luciferin-H EGE luminescence; hits give high values; 0 = fully inhibited enzyme, 1 = untreated enzyme | activation factor at 5 µM | 96,000 tested, under 10 active;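 active = activation factor of at least 2 at 5 µM in the primary screen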;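 note: 0 = wells with 2.5 mM tranylcypromine and 1 = vehicle-only wells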
* marks the source's active call; other numbers are inactive results. Only some compounds are listed: those with a hit (about 27% of all), similar ones and a draw of the others.

`Nc1ncc2c(n1)CC(c1ccco1)CC2=O` (centres undefined) gave CYP2C19 inhib 11, CYP2C9 inhib -2, Cav3 T inh -0.092, PTK2B oligo ant 0.54, CYP2C9 activ 1 and CYP2C19 act 0.9.
`Cc1noc(C)c1CSc1ccccc1C(=O)Nc1nccs1` gave CYP2C19 inhib 76*, CYP2C9 inhib 32, Cav3 T inh -0.0025, PTK2B oligo ant -0.04, CYP2C9 activ 0.7 and CYP2C19 act 0.2.
CCc1ccc(-c2cc(C(=O)Nc3ccc(S(=O)(=O)NC(C)=O)cc3)c3ccccc3n2)cc1 was read as CYP2C19 inhib 18, CYP2C9 inhib 3, Cav3 T inh 1.2, PTK2B oligo ant -1.4, CYP2C9 activ 1 and CYP2C19 act 0.8.
For Cc1ccc(C(=O)NCCSc2ccc(Cl)cc2)cc1S(=O)(=O)Nc1ccccc1 the results were CYP2C19 inhib 39, CYP2C9 inhib 52*, Cav3 T inh -2.8, PTK2B oligo ant -1.6, CYP2C9 activ 0.5 and CYP2C19 act 0.6.
For O=C(CN(C(=O)c1ccco1)c1cccc(F)c1)NCc1ccc(F)cc1 the results were CYP2C19 inhib 78*, CYP2C9 inhib 35, Cav3 T inh -0.0031, PTK2B oligo ant 0.03, CYP2C9 activ 0.7 and CYP2C19 act 0.2.
`O=C(Nc1nnc(-c2ccccc2Cl)o1)c1ccc(S(=O)(=O)N2CCCCCC2)cc1` gave CYP2C19 inhib 16, CYP2C9 inhib 54*, Cav3 T inh -7.1*, CYP2C9 activ 0.5 and CYP2C19 act 0.8.
Screening COc1ccc(Cc2nnn(CC(=O)O)n2)cc1 returned CYP2C19 inhib -2, CYP2C9 inhib -27, Cav3 T inh 0.86, PTK2B oligo ant 0.62, CYP2C9 activ 1.3 and CYP2C19 act 1.
`CCCCCCNC(=O)CCNC(=O)c1cc(OC)c(OC)c(OC)c1` gave CYP2C19 inhib 27, CYP2C9 inhib 17, Cav3 T inh 0.72, PTK2B oligo ant 0.38, CYP2C9 activ 0.8 and CYP2C19 act 0.7.
For O=C(Nc1cccc(NC(=O)c2ccc(-c3ccc(Br)cc3)o2)c1)c1ccccc1 the results were CYP2C19 inhib -18, CYP2C9 inhib -8, Cav3 T inh -6.1*, PTK2B oligo ant -0.28, CYP2C9 activ 1.1 and CYP2C19 act 1.2.
Screening N#Cc1ccc(CSc2nnc(-c3ccccn3)n2-c2ccccc2)cc1 returned CYP2C19 inhib 78*, CYP2C9 inhib 43, Cav3 T inh 1.3, PTK2B oligo ant -0.79, CYP2C9 activ 0.6 and CYP2C19 act 0.2.
Screening CC1=C(C(=O)c2ccccc2)C(c2cn(-c3ccccc3)nc2-c2ccc(Cl)cc2)NC(=S)N1 (centres undefined) returned CYP2C19 inhib 5, CYP2C9 inhib 35, Cav3 T inh -0.86, PTK2B oligo ant -0.5, CYP2C9 activ 0.6 and CYP2C19 act 0.9.
COCCCNC(=O)Cn1nnc(-c2ccc(NC(=O)c3ccccc3F)cc2)n1 was read as Cav3 T inh 0.81 and PTK2B oligo ant 0.31.
Screening Cc1cc(Nc2ccccc2)c2c([N+](=O)[O-])c(C)cc(C)c2n1 returned CYP2C19 inhib 78*, CYP2C9 inhib 81*, Cav3 T inh -0.097, PTK2B oligo ant -0.32, CYP2C9 activ 0.2 and CYP2C19 act 0.2.
`CC(CCCCC(=O)Nc1ccc(C(F)(F)F)cc1)NCCc1cnc[nH]1` (centres undefined) gave Cav3 T inh 1.1.
CCOc1ccc(C(=O)c2cc([N+](=O)[O-])ccc2Cl)cc1 was read as CYP2C19 inhib 34, CYP2C9 inhib 76*, Cav3 T inh -1.1, PTK2B oligo ant -0.13, CYP2C9 activ 0.2 and CYP2C19 act 0.7.
For COC1=Cc2c(ccc3ccc(=O)oc23)OC1(C)C the results were CYP2C19 inhib 1, CYP2C9 inhib 23, Cav3 T inh -1.4, PTK2B oligo ant -0.49, CYP2C9 activ 0.8 and CYP2C19 act 1.
COc1ccc(C2=NOC(C(=O)NCCCn3ccnc3)C2)cc1 (centres undefined) was read as CYP2C19 inhib 84*, CYP2C9 inhib 84*, Cav3 T inh -0.22, PTK2B oligo ant -0.17, CYP2C9 activ 0.2 and CYP2C19 act 0.2.
COc1cccc(C2CC(c3ccc(F)cc3)Nc3nc(N)nn32)c1 (centres undefined) was read as CYP2C19 inhib 18, CYP2C9 inhib -9, Cav3 T inh 0.96, CYP2C9 activ 1.1 and CYP2C19 act 0.8.
`O=C1Cc2ccccc2C(c2ccccc2)N1` (centres undefined) gave CYP2C19 inhib 24, CYP2C9 inhib -16, Cav3 T inh -0.45, PTK2B oligo ant -0.09, CYP2C9 activ 1.2 and CYP2C19 act 0.8.
For Cc1ccc(CNc2nc3ccccc3s2)s1 the results were CYP2C19 inhib 51*, CYP2C9 inhib 44, Cav3 T inh -0.76, PTK2B oligo ant 0.11, CYP2C9 activ 0.6 and CYP2C19 act 0.5.
Screening Cc1c(C#N)c(SCC(N)=O)nc2c1CCCC2 returned CYP2C19 inhib 21, CYP2C9 inhib -13, Cav3 T inh 0.75, PTK2B oligo ant 0.6, CYP2C9 activ 1.1 and CYP2C19 act 0.8.
Screening O=C(CSc1nnc(C2CCCCC2)n1Cc1ccccc1)NCc1ccco1 returned CYP2C19 inhib 43, CYP2C9 inhib 66*, Cav3 T inh -0.44, PTK2B oligo ant 0.68, CYP2C9 activ 0.3 and CYP2C19 act 0.6.
For Cn1c(C(=O)NCC2CCCO2)cc2oc3ccccc3c21 (centres undefined) the results were CYP2C19 inhib 72*, CYP2C9 inhib 81*, Cav3 T inh -1.4, PTK2B oligo ant -0.19, CYP2C9 activ 0.2 and CYP2C19 act 0.3.
`CCSc1nnc(NC(=O)C(NC(=O)c2ccc(Cl)cc2)C(C)C)s1` (centres undefined) gave PTK2B oligo ant -0.32.
`CCOC(=O)n1c(=O)n(Cc2ccc(Cl)c(Cl)c2)c2ccccc21` gave CYP2C19 inhib 51*, CYP2C9 inhib 53*, PTK2B oligo ant -1.1, CYP2C9 activ 0.5 and CYP2C19 act 0.5.
Screening O=C1CC(c2ccc3c(c2)OCO3)C2=C(CCCC2=O)N1 (centres undefined) returned CYP2C19 inhib 14, CYP2C9 inhib 52*, Cav3 T inh 0.67, PTK2B oligo ant -0.26, CYP2C9 activ 0.5 and CYP2C19 act 0.9.
